Laboratory results reported in PubChem BioAssay (NCATS).
Records with an inconclusive call do not appear. A number with no mark means an inactive call. The source made the active and inactive calls. The call rests on the fitted dose curve; in most records, active means well fitted inhibition curve with a large enough effect; inconclusive means small, poorly fitted or top-dose-only effect; inactive means no such curve, though single readings can be large or run the other way.

Molecular target: Retinaldehyde dehydrogenase 3 (Homo sapiens) (UniProt P47895)
Experiment: qHTS for Inhibitors of the Aldehyde Dehydrogenase Family (ALDH1A3) Primary screen (AID 2061315);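 further: plate controls were DMSO vehicle for no effect and reference inhibitor for full effect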
Conditions: ALDH inhibition qHTS; series mostly up to 56 µM; activity change, negative = inhibition: at the top concentration

| Compound | activity change, negative = inhibition | Potency |
| --- | --- | --- |
| O=C1CCCC2=C1C(c1[nH]ncc1Cl)NC(=NCc1ccoc1)N2 (centres undefined) | 1.61% | – |
| CN1CCOc2ccc(S(=O)(=O)N3CCN(S(=O)(=O)c4c(F)cccc4F)CC3)cc21 | – | inactive |
| Cc1cc2c(s1)c1cnn(Cc3cc(F)ccc3F)c(=O)c1n2C | 3.9% | – |
| Cc1ccc2nc3sc(C(=O)N4CCC(C(N)=O)CC4)cc3cc2c1 | -8.16% | – |
| CC(Nc1ccc([S+](=O)([O-])Nc2nccs2)cc1)c1ccccc1 (centres undefined) | 7.83% | – |
| CCCn1c(C)nc2c(N3CCC(N(C)C)C3)nc(C)nc21 (centres undefined) | 4.86% | – |
| Cc1ccc(NS(=O)(=O)c2ccc3c(c2)CCN(C(=O)C(F)(F)F)C3)cc1C | 2.51% | – |
| Cc1cc2c(s1)c1cnn(Cc3cccc4cccnc34)c(=O)c1n2C | 6.66% | – |
| CCCn1c(C)nc2c(NCC(C)(C)CN(C)C)nc(C)nc21 | 18.3% | – |
| CS(=O)(=O)c1ccc(C(=O)OCC(=O)N2CCOCC2)cc1[N+](=O)[O-] | -4.45% | – |
| N#Cc1c(-c2cccc(C(F)(F)F)c2)no[n+]1[O-] | -2.16% | – |
| O=C(NC1CCCc2c1cnn2-c1ccc(F)cc1F)c1cccs1 (centres undefined) | – | inactive |
| C=CCOc1cc(Cl)ccc1C(=O)NCCN(CC)CC | 9.49% | – |
| COc1cccc(OC)c1C1=Nn2c(nnc2-c2ccccc2O)SC1 | 23.3% | – |
| O=C(CCc1ccccc1)Nc1cccc([S+](=O)([O-])Nc2ccccc2F)c1 | 8.77% | – |
| COC/C=C/c1cc(F)c(S(=O)(=O)N2CCN(S(=O)(=O)c3ccc4c(c3)OCCO4)CC2)cc1F | -6.58% | – |
| Cc1cc(N[S+](=O)([O-])c2ccc(NC(=O)Cc3ccc(F)c(C(F)(F)F)c3)cc2)no1 | 9.18% | – |
| CC(C)Oc1ccccc1C(=O)Nc1nc(-c2ccccc2)cs1 | 2.61% | – |
| CC(C)c1cc(C(C)C)c(S(=O)(=O)Nc2cccc3cccnc23)c(C(C)C)c1 | 15.2% | – |
| N#Cc1cccc(S(=O)(=O)N2CCN(S(=O)(=O)c3ccc4c(c3)OCCO4)CC2)c1 | 7.87% | – |
| FC(F)(F)c1ccccc1-c1nc(NCC#Cc2cccnc2)c2ccccc2n1 | – | inactive |
| C/C=C1\[C@H](O[C@@H]2O[C@H](CO)[C@@H](O)[C@H](O)[C@H]2O)OC=C2C(=O)OCCc3ccc(O)c(c3)Oc3ccc(cc3)CCOC(=O)C[C@H]21 | -18.2% [at 16.9 µM] | – |
| N#CN1CCC(NS(=O)(=O)c2ccc(C(F)(F)F)cc2)C1 (centres undefined) | 3.31% | – |
| CC(C)CCCCC(=O)N[C@@H](CO)C(=O)N[C@@H](CC(C)C)C(=O)[C@@]1(CO)CO1 | 8.15% | – |
